From PubChem BioAssay (NCI)
Compounds without any hit were thinned out: in the full panel of roughly 79,000, 15% have a hit. The source made the active and inactive calls. No stated cut-off is given here; in the data, active means growth inhibition above about 70%; inactive means the rest.

Legend:
[1] = NCI Yeast Anticancer Drug Screen. Data for the rad50 strain (AID 155);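 further: 0% = growth of vehicle-only cultures of the same strain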; conditions: S. cerevisiae rad50 strain growth inhibition, stronger effect = higher value
How it was run: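 Compounds were tested on a yeast strain with an engineered DNA damage repair alteration; the reported value is growth inhibition normalised to vehicle treatment.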

[2] = NCI Yeast Anticancer Drug Screen. Data for the mec2-1 strain (AID 157); conditions: S. cerevisiae mec2-1 strain, stronger effect = higher value
How it was run: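 Test agents were screened against the mec2-1 yeast strain, with defined DNA repair or cell cycle alteration. Growth was scored as inhibition against vehicle-only controls.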

[3] = NCI Yeast Anticancer Drug Screen. Data for the sgs1 mgt1 strain (AID 161);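 further: 0% = growth of cultures given vehicle only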; conditions: S. cerevisiae sgs1 mgt1 strain, stronger effect = higher value
How it was run: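 Mutant yeast exposed to compound; growth scored against vehicle-only wells.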

[4] = NCI Yeast Anticancer Drug Screen. Data for the cln2 rad14 strain (AID 165);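 further: 0% = growth equal to vehicle treated cultures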; conditions: S. cerevisiae cln2 rad14 strain, stronger effect = higher value
How it was run: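 Growth of compound-exposed yeast (cln2 rad14 genotype) measured and expressed as inhibition relative to vehicle.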

[5] = NCI Yeast Anticancer Drug Screen. Data for the bub3 strain (AID 167); conditions: S. cerevisiae bub3 mutant strain, stronger effect = higher value
How it was run: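 Growth of a checkpoint-deficient yeast mutant is measured after compound exposure. Values represent inhibition relative to vehicle.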

[6] = NCI Yeast Anticancer Drug Screen. Data for the mlh1 rad18 strain (AID 175); conditions: S. cerevisiae mlh1 rad18 strain growth inhibition, stronger effect = higher value
How it was run: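 In this whole-cell yeast screen, a strain with altered DNA damage repair is challenged with compound, and its growth is measured against matched vehicle-treated controls.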

[7] = at 5.0 µM (retest, dose inferred, filed as 0.5)
[8] = at 50.0 µM (retest, dose inferred, filed as 5.0)

Measured: growth inhibition

Cc1cc(O)c(NCCN(C)C)c2c(=O)c3ccccc3sc12
inactive: [1]; [7] 18% | [2]; [7] 7% | [3]; [7] 8% | [4]; [7] 12% | [5]; [7] 6% | [6]; [7] 5%
active: [1]; [8] 97% | [1]; at 50.0 µM 98.5% | [2]; [8] 97% | [2]; at 50.0 µM 99.1% | [3]; [8] 98% | [3]; at 50.0 µM 98.8% | [4]; [8] 97% | [4]; at 50.0 µM 97.8% | [5]; [8] 94% | [5]; at 50.0 µM 98% | [6]; [8] 97% | [6]; at 50.0 µM 98.7%

CCCCc1[nH]ccc2c(C)c3nc4ccccc4c3cc12
inactive: [1]; [7] 6% | [2]; [7] -8% | [3]; [7] -14% | [4]; [7] 2% | [5]; [7] 0% | [6]; [7] 21%
active: [1]; [8] 93% | [1]; at 50.0 µM 96.8% | [2]; [8] 96% | [2]; at 50.0 µM 91.2% | [3]; [8] 96% | [3]; at 50.0 µM 97.5% | [4]; [8] 95% | [4]; at 50.0 µM 92.1% | [5]; [8] 94% | [5]; at 50.0 µM 88.7% | [6]; [8] 95% | [6]; at 50.0 µM 98.4%

CC1CCC2(CC1)NC1=C(CC(C)CC1)C1=C2CC(C)CC1 (configuration not stated)
active: [1]; [8] 87% | [2]; [8] 85% | [6]; [8] 89%
inactive: [1]; [7] 46% | [1]; at 50.0 µM 3.8% | [2]; [7] 28% | [2]; at 50.0 µM -29.6% | [3]; [7] -1% | [3]; [8] 27% | [3]; at 50.0 µM -21.9% | [4]; [7] 14% | [4]; [8] 26% | [4]; at 50.0 µM 13.2% | [5]; [7] -16% | [5]; [8] 17% | [5]; at 50.0 µM -4.4% | [6]; [7] 32% | [6]; at 50.0 µM 10.4%

C1=C([P+](c2ccccc2)(c2ccccc2)c2ccccc2)CCCC1
inactive: [1]; [7] 22% | [2]; [7] -2% | [3]; [7] 13% | [4]; [7] 24% | [5]; [7] -8% | [6]; [7] 14%
active: [1]; [8] 93% | [1]; at 50.0 µM 89.8% | [2]; [8] 91% | [2]; at 50.0 µM 92.2% | [3]; [8] 84% | [3]; at 50.0 µM 88.5% | [4]; [8] 90% | [4]; at 50.0 µM 86.5% | [5]; [8] 92% | [5]; at 50.0 µM 87.5% | [6]; [8] 91% | [6]; at 50.0 µM 91.9%

O=C(Cc1nc2ccccc2s1)C(=O)Nc1ccc(Cl)cc1
active: [4]; at 50.0 µM 75%
inactive: [1]; [7] 2% | [1]; [8] 4% | [1]; at 50.0 µM 8% | [2]; [7] -1% | [2]; [8] 2% | [2]; at 50.0 µM 23.1% | [3]; [7] 4% | [3]; [8] 0% | [3]; at 50.0 µM 17.5% | [4]; [7] 2% | [4]; [8] 2% | [5]; [7] 5% | [5]; [8] -2% | [5]; at 50.0 µM 63.5% | [6]; [7] 1% | [6]; [8] 7% | [6]; at 50.0 µM 3.3%

C/C=C/C/S(=N\S(=O)(=O)c1ccc(C)cc1)c1ccccc1 (configuration not stated)
inactive: [1]; [7] 4% | [2]; [7] 4% | [3]; [7] 11% | [4]; [7] 1% | [4]; at 50.0 µM 40.9% | [5]; [7] -7% | [6]; [7] 5%
active: [1]; [8] 93% | [1]; at 50.0 µM 96.7% | [2]; [8] 88% | [2]; at 50.0 µM 95.5% | [3]; [8] 97% | [3]; at 50.0 µM 81.5% | [4]; [8] 73% | [5]; [8] 97% | [5]; at 50.0 µM 94.7% | [6]; [8] 95% | [6]; at 50.0 µM 93.3%

O=C(O)CCCc1ccc2ccccc2c1
inactive: [1]; [7] -5% | [1]; [8] 0% | [1]; at 50.0 µM 17.4% | [2]; [7] 11% | [2]; [8] -1% | [2]; at 50.0 µM -27.1% | [3]; [7] 10% | [3]; [8] 6% | [3]; at 50.0 µM 11.9% | [4]; [7] 14% | [4]; [8] -71% | [4]; at 50.0 µM 40% | [5]; [7] 13% | [5]; [8] 0% | [5]; at 50.0 µM 5.65% | [6]; [7] -1% | [6]; [8] 9% | [6]; at 50.0 µM 12%

CC(=O)C(C=O)C(C)=O.CC(=O)CC(C)=O.CC(=O)CC(C)=O.[Ru]
inactive: [1]; [7] 4% | [1]; [8] 59% | [1]; at 50.0 µM 36.9% | [2]; [7] 60% | [3]; [7] 16% | [3]; [8] 61% | [3]; at 50.0 µM 50.5% | [4]; [7] 0% | [4]; [8] 44% | [4]; at 50.0 µM 36% | [5]; [7] -7% | [5]; [8] 33% | [5]; at 50.0 µM -1.3% | [6]; [7] 11% | [6]; [8] 66% | [6]; at 50.0 µM 52.8%
active: [2]; [8] 98% | [2]; at 50.0 µM 97.9%

COC(=O)c1cc(/C=C/c2ccccc2)on1
inactive: [1]; [7] -3% | [1]; [8] 3% | [1]; at 50.0 µM -3.75% | [2]; [7] 5% | [2]; [8] 1% | [2]; at 50.0 µM 0.55% | [3]; [7] 2% | [3]; [8] 8% | [3]; at 50.0 µM 10.5% | [4]; [7] -4% | [4]; [8] -14% | [5]; [7] 6% | [5]; [8] 14% | [5]; at 50.0 µM 2.75% | [6]; [7] -3% | [6]; [8] 2% | [6]; at 50.0 µM -9.55%
active: [4]; at 50.0 µM 82.2%
